# Data reported in PubChem BioAssay (EPA / NIEHS).
# Results filed as inconclusive are left out. Active and inactive are the calls of the source. The calls were made as follows, unless noted: active = hit-call score of the fitted dose curve at least 0.9, where 1 is the maximum; inconclusive = response in the unintended direction; inactive = score below 0.9.
# How the values were obtained:
# [1] = ATG_GRE_CIS: Attagene CIS-FACTORIAL HepG2 Assay for human Glucocorticoid Response Elements (GRE) (AID 2282947; active = hit-call score of the fitted dose curve at least 0.9, where 1 is the maximum; inactive = score below 0.9); conditions: HepG2 GRE cis-reporter, Attagene multiplex mRNA; actives raise or lower the signal
# How it was run: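 Cells (HepG2) bearing transfected cis-promoter reporter transcription units were treated with chemical for 24 hours. Reporter mRNA was measured via RT-PCR with capillary electrophoresis, and activity was fitted in both directions relative to DMSO.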
# [2] = ATG_MRE_CIS: Attagene CIS-FACTORIAL HepG2 Assay for human Metal Responsive Element (MRE) (AID 2282954; active = hit-call score of the fitted dose curve at least 0.9, where 1 is the maximum; inactive = score below 0.9); conditions: HepG2 MRE cis-reporter transcription, Attagene multiplex; actives raise or lower the signal
# How it was run: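 Cells were transfected with cis-promoter reporter transcription units, then dosed for 24 h. RNA was reverse-transcribed, amplified, fluorescently labelled and resolved by capillary electrophoresis, and activity was fitted in both directions relative to DMSO.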
# [3] = ATG_PBREM_CIS: Attagene CIS-FACTORIAL HepG2 Assay for human Phenobarbital-responsive Enhancer Module (PBREM) (AID 2282955; active = hit-call score of the fitted dose curve at least 0.9, where 1 is the maximum; inactive = score below 0.9); conditions: HepG2 PBREM cis-reporter, Attagene multiplexed transcription; actives raise or lower the signal
# How it was run: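 Readout: reporter mRNA, fluorescent RT-PCR fragments separated by capillary electrophoresis. System: HepG2 transiently transfected with cis-regulated reporter units. Exposure: 24 h. Analysis: bidirectional, DMSO baseline.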
# [4] = target: Paired box protein Pax-6 (Homo sapiens) (UniProt P26367); assay: ATG_Pax6_CIS: Attagene CIS-FACTORIAL HepG2 Assay for human Paired Box 6 (PAX6) (AID 2282956; active = hit-call score of the fitted dose curve at least 0.9, where 1 is the maximum; inactive = score below 0.9); conditions: HepG2 CIS-FACTORIAL PAX6 reporter transcription, RNA readout; actives raise or lower the signal
# How it was run: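 Values derive from bidirectional curve fitting of reporter mRNA signal relative to DMSO. HepG2 cells bearing transfected cis-regulated MRTUs were exposed for 24 h; transcripts were read by RT-PCR and capillary electrophoresis.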
# [5] = ATG_RORE_CIS: Attagene CIS-FACTORIAL HepG2 Assay for human RAR-related Orphan Receptor Element (RORE) (AID 2282959; active = hit-call score of the fitted dose curve at least 0.9, where 1 is the maximum; inactive = score below 0.9); conditions: HepG2 Attagene cis-factorial RORE reporter, mRNA; actives raise or lower the signal
# How it was run: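 Measured here: transcript induction of a cis-regulated reporter in HepG2 cells transiently transfected via FuGene 6. After 24 h, RNA was processed by RT-PCR and fluorescent capillary electrophoresis; DMSO defined baseline activity.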
# [6] = ATG_M_06_TRANS: Attagene TRANS-FACTORIAL HepG2 Assay for M06 Transcription Factor (Internal Marker) (AID 2282983); conditions: HepG2 Attagene TRANS M06 internal marker reporter
# How it was run: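 In this multiplexed HepG2 system, compounds are incubated 24 h with cells carrying GAL4-UAS reporter units. Reporter RNA is amplified and resolved by capillary electrophoresis, and induction is scored against DMSO.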
# [7] = ATG_NF_kB_CIS: Attagene CIS-FACTORIAL HepG2 Assay for human Nuclear Factor Kappa B (NF-kB) (AID 2282991; active = hit-call score of the fitted dose curve at least 0.9, where 1 is the maximum; inactive = score below 0.9); conditions: HepG2 Attagene cis-factorial NF-kB reporter mRNA; actives raise or lower the signal
# How it was run: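 After 24 h compound incubation, transfected HepG2 cells yield total RNA; reporter cDNA is PCR-amplified, end-labelled with 6-FAM, HpaI-digested and analysed on a genetic analyser. Endogenous factor activity, DMSO-referenced bidirectional fit.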
# [8] = target: Peroxisome proliferator-activated receptor gamma (Homo sapiens) (UniProt P37231); assay: ATG_PPARg_TRANS: Attagene TRANS-FACTORIAL HepG2 Assay for human Peroxisome Proliferator-activated Receptor-gamma (PPARg) (AID 2283007)
# How it was run: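 Liver-derived HepG2 cells expressing an exogenous NR-Gal4 chimera alongside GAL4-UAS reporter genes; 24 h exposure. Fluorescence of reporter RT-PCR products, separated by capillary electrophoresis, gives mRNA induction relative to DMSO.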
# [9] = target: Nuclear receptor subfamily 1 group I member 2 (Homo sapiens) (UniProt O75469); assay: ATG_PXR_TRANS: Attagene TRANS-FACTORIAL HepG2 Assay for human Pregnane X Receptor (PXR) (AID 2283008)
# How it was run: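 Transient HepG2 transfectants carrying multiplexed reporter transcription units; PXR activity read through a Gal4 chimera. 24 h exposure. RT-PCR/CE fluorescence; upward curve fit referenced to DMSO.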
# [10] = target: human Retinoid X Receptor beta (RXRb), RXRB (gene 6257) (UniProt P28702); assay: ATG_RXRb_TRANS: Attagene TRANS-FACTORIAL HepG2 Assay for human Retinoid X Receptor beta (RXRb) (AID 2283013)
# How it was run: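 Chimeric receptor-Gal4 activity was assessed in transiently transfected human HepG2 cells after 24 h exposure. Transcripts from GAL4-UAS reporters were quantified by fluorescent RT-PCR and capillary electrophoresis, with DMSO as negative control and baseline.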
# [11] = ATG_M_61_CIS: Attagene CIS-FACTORIAL HepG2 Assay for M61 Transcription Factor (Internal Marker) (AID 2282937; active = hit-call score of the fitted dose curve at least 0.9, where 1 is the maximum; inactive = score below 0.9); conditions: HepG2 Attagene CIS-FACTORIAL M61 internal marker reporter; actives raise or lower the signal
# How it was run: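 Using transiently transfected HepG2 liver cells, reporter transcript levels were assessed 24 h post-dosing by RT-PCR and capillary electrophoresis. Changes in either direction were fitted relative to DMSO controls.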
# [12] = target: Hepatocyte nuclear factor 4-alpha (Homo sapiens) (UniProt P41235); assay: ATG_HNF4a_TRANS: Attagene TRANS-FACTORIAL HepG2 Assay for human Hepatocyte Nuclear Factor 4 alpha (HNF4a) (AID 2282982); conditions: HepG2 HNF4a transactivation reporter, mRNA readout
# How it was run: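 In this trans-factorial format, a chimeric HNF4a-GAL4 fusion drives a GAL4-UAS reporter in transfected HepG2 liver cells. After 24 h treatment, reporter mRNA induction is measured by RT-PCR with capillary electrophoresis, relative to DMSO.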
# [13] = target: Myc proto-oncogene protein (Homo sapiens) (UniProt P01106); assay: ATG_Myc_CIS: Attagene CIS-FACTORIAL HepG2 Assay for human Myelocytomatosis (Myc) Proto-Oncogene Transcription Factor (AID 2282990; active = hit-call score of the fitted dose curve at least 0.9, where 1 is the maximum; inactive = score below 0.9); conditions: HepG2, Attagene cis-reporter transcription factor activity; actives raise or lower the signal
# How it was run: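 Multiplexed cis-reporter transcription in HepG2 cells after 24 h chemical treatment. Reporter mRNA measured by RT-PCR and capillary electrophoresis fluorescence; activity fitted bidirectionally against DMSO control.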
# [14] = target: Cellular tumor antigen p53 (Homo sapiens) (UniProt P04637); assay: TOX21_p53_BLA_p2_ratio: Tox21 HCT-116 p53 Agonism Beta-lactamase Assay, Ratio, Phase 2 (AID 2283592)
# How it was run: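 Ratio endpoint: beta-lactamase cleavage of CCF4-AM, blue (460 nm) over green (530 nm). HCT116 reporter line; 16 h treatment, 37C; substrate 2 h RT.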
# [15] = target: Cellular tumor antigen p53 (Homo sapiens) (UniProt P04637); assay: TOX21_p53_BLA_p3_ratio: Tox21 HCT-116 p53 Agonism Beta-lactamase Assay, Ratio, Phase 3 (AID 2283596)
# How it was run: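 Cells were seeded at 4000/well, rested 5 h at 37C, then dosed with DMSO compound solutions (217-fold dilution) for 16 h. CCF4-AM substrate was loaded for 2 h at room temperature, and the 460/530 nm emission ratio was fitted for gain of signal versus DMSO.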
# [16] = target: Cellular tumor antigen p53 (Homo sapiens) (UniProt P04637); assay: TOX21_p53_BLA_p5_ratio: Tox21 HCT-116 p53 Agonism Beta-lactamase Assay, Ratio, Phase 5 (AID 2283599)
# How it was run: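 HCT-116 cells carrying a p53-inducible beta-lactamase reporter were seeded at 4000 cells/well and dosed after 5 h with compound in DMSO (217-fold dilution). After 16 h at 37C, CCF4-AM substrate was added for 2 h, and the 460/530 nm emission ratio was scored as gain-of-signal versus DMSO.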
# [17] = TOX21_p53_BLA_p5_viability: Viability Assessment in the Tox21 HCT-116 p53 Agonism Beta-lactamase Assay, Phase 5 (AID 2283600)
# How it was run: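 Luciferase-coupled ATP quantitation of cells treated for 16 h (37C, 5% CO2) with test chemicals delivered in DMSO via a 217-fold dilution; 4000 cells/well; reagent incubated 30 min at room temperature before luminescence reading.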
# [18] = target: Cellular tumor antigen p53 (Homo sapiens) (UniProt P04637); assay: TOX21_p53_BLA_p4_ratio: Tox21 HCT-116 p53 Agonism Beta-lactamase Assay, Ratio, Phase 4 (AID 2283601)
# How it was run: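 HCT116 cells carrying an inducible beta-lactamase reporter were plated at 4000 cells/well, rested 5 h, then exposed to compounds in DMSO (217-fold dilution) for 16 h at 37C. CCF4-AM substrate was loaded 2 h at room temperature; 460/530 nm emission ratio scored gain-of-signal versus DMSO.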
# [19] = target: Hepatocyte nuclear factor 6 (Homo sapiens) (UniProt Q9UBC0); assay: ATG_HNF6_CIS: Attagene CIS-FACTORIAL HepG2 Assay for human Hepatocyte Nuclear Factor 6 (HNF6) (AID 2282952; active = hit-call score of the fitted dose curve at least 0.9, where 1 is the maximum; inactive = score below 0.9); conditions: HepG2 Attagene cis-factorial HNF6 reporter transcription; actives raise or lower the signal
# How it was run: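 Activity values derive from bidirectional fitting against DMSO of reporter mRNA levels, measured by capillary electrophoresis of labelled RT-PCR products from HepG2 cells exposed 24 h.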
# [20] = target: human Peroxisome Proliferator-activated Receptor alpha (PPARa), PPARA (gene 5465) (UniProt Q07869); assay: ATG_PPARa_TRANS: Attagene TRANS-FACTORIAL HepG2 Assay for human Peroxisome Proliferator-activated Receptor alpha (PPARa) (AID 2283001)
# How it was run: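 Cells (HepG2) are transfected with multiple reporter transcription units, exposed to chemical for 24 h, then total RNA is reverse-transcribed and amplified. Labelled products are quantified by capillary electrophoresis; induction is referenced to DMSO.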
# Nuclear receptor subfamily 1 group I member 2 (Homo sapiens), sequence (O75469 whole entry, looked up, the tested form may be a part): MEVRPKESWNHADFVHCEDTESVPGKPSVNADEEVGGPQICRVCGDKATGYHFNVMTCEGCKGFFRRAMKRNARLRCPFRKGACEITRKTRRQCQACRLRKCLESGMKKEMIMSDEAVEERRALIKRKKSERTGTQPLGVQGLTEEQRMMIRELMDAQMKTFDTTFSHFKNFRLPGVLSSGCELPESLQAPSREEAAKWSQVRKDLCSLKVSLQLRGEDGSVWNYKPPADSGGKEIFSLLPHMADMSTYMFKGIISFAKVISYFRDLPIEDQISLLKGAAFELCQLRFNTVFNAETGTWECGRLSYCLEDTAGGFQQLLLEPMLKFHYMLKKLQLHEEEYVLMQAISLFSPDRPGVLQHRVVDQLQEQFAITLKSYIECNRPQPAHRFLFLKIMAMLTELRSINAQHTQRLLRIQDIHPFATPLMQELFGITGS
# Paired box protein Pax-6 (Homo sapiens), sequence (P26367 whole entry, looked up): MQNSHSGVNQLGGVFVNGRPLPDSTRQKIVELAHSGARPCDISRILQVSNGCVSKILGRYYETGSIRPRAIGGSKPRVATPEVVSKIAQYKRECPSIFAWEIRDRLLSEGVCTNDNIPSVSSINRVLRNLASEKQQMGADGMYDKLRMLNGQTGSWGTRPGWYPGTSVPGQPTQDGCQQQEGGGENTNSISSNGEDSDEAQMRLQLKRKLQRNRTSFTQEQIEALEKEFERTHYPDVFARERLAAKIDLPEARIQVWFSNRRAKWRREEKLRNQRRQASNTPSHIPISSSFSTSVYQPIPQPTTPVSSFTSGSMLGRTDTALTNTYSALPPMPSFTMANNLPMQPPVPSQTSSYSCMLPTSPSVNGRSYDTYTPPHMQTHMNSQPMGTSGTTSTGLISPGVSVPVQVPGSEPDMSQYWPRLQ
# Cellular tumor antigen p53 (Homo sapiens), sequence (P04637 whole entry, looked up): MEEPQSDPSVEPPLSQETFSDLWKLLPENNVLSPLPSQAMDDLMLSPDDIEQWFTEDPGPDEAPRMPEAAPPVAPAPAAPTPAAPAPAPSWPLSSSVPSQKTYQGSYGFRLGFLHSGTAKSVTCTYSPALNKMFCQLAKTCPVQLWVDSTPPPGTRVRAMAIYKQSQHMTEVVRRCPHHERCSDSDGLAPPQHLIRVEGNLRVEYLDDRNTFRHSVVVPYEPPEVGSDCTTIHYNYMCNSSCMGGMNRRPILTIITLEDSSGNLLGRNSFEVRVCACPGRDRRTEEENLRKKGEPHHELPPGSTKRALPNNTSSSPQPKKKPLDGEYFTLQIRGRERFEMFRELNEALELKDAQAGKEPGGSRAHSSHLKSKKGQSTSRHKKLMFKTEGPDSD
# Peroxisome proliferator-activated receptor gamma (Homo sapiens), sequence (P37231 whole entry, looked up, the tested form may be a part): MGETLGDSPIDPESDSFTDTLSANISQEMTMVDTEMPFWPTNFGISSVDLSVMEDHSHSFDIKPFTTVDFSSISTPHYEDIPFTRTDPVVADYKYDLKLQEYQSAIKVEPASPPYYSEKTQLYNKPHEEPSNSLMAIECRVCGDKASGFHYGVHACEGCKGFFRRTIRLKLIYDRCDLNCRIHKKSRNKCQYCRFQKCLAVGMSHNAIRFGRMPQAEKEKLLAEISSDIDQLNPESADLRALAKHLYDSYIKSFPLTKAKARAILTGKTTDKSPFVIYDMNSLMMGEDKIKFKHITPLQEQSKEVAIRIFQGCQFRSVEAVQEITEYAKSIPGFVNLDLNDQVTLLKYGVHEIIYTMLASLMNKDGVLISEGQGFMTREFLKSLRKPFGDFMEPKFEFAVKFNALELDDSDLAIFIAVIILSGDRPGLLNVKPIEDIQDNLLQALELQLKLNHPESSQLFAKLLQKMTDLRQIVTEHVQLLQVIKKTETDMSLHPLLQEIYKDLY
# human Retinoid X Receptor beta (RXRb), RXRB (gene 6257), sequence (P28702 whole entry, looked up, the tested form may be a part): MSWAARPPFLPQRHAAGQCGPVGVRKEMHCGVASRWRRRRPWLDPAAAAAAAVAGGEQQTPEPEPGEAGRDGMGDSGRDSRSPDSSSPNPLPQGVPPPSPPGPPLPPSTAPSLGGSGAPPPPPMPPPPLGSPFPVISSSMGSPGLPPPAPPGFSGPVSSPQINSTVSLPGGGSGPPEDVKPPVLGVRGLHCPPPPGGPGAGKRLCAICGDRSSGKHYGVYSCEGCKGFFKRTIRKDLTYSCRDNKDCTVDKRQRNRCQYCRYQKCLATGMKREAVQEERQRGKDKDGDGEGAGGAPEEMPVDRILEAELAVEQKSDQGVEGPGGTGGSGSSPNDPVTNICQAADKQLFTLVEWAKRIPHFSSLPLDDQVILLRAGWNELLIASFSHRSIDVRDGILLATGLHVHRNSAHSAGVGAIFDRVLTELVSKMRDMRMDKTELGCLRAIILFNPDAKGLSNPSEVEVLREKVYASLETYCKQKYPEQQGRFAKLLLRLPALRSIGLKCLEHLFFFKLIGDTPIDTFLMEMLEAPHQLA
# Hepatocyte nuclear factor 6 (Homo sapiens), sequence (Q9UBC0 whole entry, looked up): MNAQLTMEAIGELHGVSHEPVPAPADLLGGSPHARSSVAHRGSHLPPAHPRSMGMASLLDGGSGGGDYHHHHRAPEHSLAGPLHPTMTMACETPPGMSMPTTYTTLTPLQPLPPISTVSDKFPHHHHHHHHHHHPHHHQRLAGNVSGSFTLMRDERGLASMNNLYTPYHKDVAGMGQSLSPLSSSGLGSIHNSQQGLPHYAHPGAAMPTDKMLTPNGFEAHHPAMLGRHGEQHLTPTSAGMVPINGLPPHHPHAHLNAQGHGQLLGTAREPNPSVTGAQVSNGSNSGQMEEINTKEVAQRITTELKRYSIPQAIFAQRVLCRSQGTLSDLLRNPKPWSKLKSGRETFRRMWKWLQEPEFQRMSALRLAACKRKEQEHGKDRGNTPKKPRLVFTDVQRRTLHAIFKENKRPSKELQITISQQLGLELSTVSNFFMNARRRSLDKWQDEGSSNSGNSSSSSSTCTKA
# Myc proto-oncogene protein (Homo sapiens), sequence (P01106 whole entry, looked up): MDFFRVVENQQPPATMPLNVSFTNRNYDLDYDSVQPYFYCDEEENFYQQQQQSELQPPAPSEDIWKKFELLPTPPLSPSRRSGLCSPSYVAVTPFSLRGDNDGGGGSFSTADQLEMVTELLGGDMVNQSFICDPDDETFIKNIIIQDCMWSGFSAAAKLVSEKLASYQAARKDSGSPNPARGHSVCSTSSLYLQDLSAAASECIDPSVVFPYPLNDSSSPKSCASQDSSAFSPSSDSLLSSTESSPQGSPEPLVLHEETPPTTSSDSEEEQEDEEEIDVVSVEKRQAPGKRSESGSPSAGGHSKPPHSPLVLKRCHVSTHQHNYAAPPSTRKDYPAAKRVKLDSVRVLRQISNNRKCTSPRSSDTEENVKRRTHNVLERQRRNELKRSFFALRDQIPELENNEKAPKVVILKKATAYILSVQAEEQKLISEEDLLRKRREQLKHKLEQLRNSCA
# Hepatocyte nuclear factor 4-alpha (Homo sapiens), sequence (P41235 whole entry, looked up, the tested form may be a part): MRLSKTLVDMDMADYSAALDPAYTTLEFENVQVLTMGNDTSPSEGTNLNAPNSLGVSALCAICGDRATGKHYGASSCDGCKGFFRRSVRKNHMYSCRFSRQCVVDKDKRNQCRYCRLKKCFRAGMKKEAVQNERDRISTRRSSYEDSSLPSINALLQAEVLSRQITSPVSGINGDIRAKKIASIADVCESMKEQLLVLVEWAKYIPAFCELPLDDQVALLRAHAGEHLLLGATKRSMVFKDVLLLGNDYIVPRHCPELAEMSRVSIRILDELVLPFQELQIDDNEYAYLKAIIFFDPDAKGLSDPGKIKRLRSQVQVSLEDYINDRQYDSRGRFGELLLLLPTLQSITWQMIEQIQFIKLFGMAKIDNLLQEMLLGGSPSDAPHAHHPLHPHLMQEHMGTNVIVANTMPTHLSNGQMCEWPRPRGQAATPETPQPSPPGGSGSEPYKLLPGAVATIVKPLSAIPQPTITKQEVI
# human Peroxisome Proliferator-activated Receptor alpha (PPARa), PPARA (gene 5465), sequence (Q07869 whole entry, looked up): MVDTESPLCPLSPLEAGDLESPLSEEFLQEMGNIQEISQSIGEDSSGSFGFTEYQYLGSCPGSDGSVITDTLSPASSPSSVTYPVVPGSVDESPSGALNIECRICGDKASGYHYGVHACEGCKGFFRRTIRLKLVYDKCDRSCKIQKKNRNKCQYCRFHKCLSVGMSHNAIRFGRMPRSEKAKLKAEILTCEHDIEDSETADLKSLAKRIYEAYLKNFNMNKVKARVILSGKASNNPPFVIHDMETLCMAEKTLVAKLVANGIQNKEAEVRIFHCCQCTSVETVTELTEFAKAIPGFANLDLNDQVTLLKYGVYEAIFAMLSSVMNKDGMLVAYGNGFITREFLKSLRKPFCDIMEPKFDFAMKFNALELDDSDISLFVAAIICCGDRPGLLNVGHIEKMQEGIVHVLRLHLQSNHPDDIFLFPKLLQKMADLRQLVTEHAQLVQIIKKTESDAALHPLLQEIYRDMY
smiles,measurement,setting,value
CC(C)(C)C(O)C(Oc1ccc(-c2ccccc2)cc1)n1cncn1 (stereo not drawn),outcome,[1],inactive
same,AC50,[2],42 µM (active)
same,outcome,[3],inactive
same,outcome,[4],inactive
same,outcome,[5],inactive
same,outcome,[6],inactive
same,outcome,[7],inactive
same,AC50,[8],14.3 µM (active)
same,AC50,[9],1.78 µM (active)
same,outcome,[10],inactive
CCc1cc(C)cc(CC)c1-c1c(OC(=O)C(C)(C)C)n2n(c1=O)CCOCC2,outcome,[11],inactive
same,outcome,[1],inactive
same,outcome,[2],inactive
same,outcome,[12],inactive
same,outcome,[7],inactive
same,outcome,[8],inactive
same,outcome,[9],inactive
Nc1ccccc1C(=O)Oc1ccc2ccccc2c1,outcome,[11],inactive
same,outcome,[1],inactive
same,AC50,[2],67.2 µM (active)
same,outcome,[3],inactive
same,outcome,[5],inactive
same,outcome,[6],inactive
same,outcome,[13],inactive
same,AC50,[8],54.9 µM (active)
same,AC50,[9],48.6 µM (active)
same,outcome,[10],inactive
same,outcome,[14],inactive
same,outcome,[15],inactive
same,AC50,[16],83.5 µM (active)
same,outcome,[17],inactive
same,outcome,[18],inactive
C[C@]12CCC(=O)C(O)=C1CC[C@@H]1[C@@H]2CC[C@]2(C)C(=O)CC[C@@H]12,outcome,[11],inactive
same,outcome,[1],inactive
same,outcome,[19],inactive
same,outcome,[2],inactive
same,outcome,[3],inactive
same,outcome,[4],inactive
same,outcome,[13],inactive
same,outcome,[7],inactive
same,outcome,[8],inactive
same,outcome,[9],inactive
same,outcome,[14],inactive
same,outcome,[16],inactive
same,outcome,[17],inactive
same,outcome,[18],inactive
[N-]=[N+]=CC(=O)OC[C@H](N)C(=O)O,outcome,[19],inactive
same,outcome,[2],inactive
same,outcome,[4],inactive
same,outcome,[5],inactive
same,outcome,[6],inactive
same,outcome,[7],inactive
same,outcome,[20],inactive
same,outcome,[14],inactive
same,outcome,[15],inactive
same,outcome,[16],inactive
same,outcome,[17],inactive
same,outcome,[18],inactive
